{"source": "PubChem BioAssay AID652016", "about": "(National Center for Advancing Translational Sciences (NCATS), 2013)", "note": "Results filed as inconclusive are left out. Where a call stands in place of a potency, no number is given. Activity calls are given as the source filed them. Calls follow the shape of the dose curve; as a rule, active = well fitted inhibition curve with a large enough effect; inconclusive = small, poorly fitted or top-dose-only effect; inactive = flat fitted curve, though single readings scatter. Potency is read from the fitted curve at half-maximal effect."}
{"target": "Luciferin 4-monooxygenase (Photinus pyralis) (UniProt P08659)", "sequence (P08659 whole entry, looked up)": "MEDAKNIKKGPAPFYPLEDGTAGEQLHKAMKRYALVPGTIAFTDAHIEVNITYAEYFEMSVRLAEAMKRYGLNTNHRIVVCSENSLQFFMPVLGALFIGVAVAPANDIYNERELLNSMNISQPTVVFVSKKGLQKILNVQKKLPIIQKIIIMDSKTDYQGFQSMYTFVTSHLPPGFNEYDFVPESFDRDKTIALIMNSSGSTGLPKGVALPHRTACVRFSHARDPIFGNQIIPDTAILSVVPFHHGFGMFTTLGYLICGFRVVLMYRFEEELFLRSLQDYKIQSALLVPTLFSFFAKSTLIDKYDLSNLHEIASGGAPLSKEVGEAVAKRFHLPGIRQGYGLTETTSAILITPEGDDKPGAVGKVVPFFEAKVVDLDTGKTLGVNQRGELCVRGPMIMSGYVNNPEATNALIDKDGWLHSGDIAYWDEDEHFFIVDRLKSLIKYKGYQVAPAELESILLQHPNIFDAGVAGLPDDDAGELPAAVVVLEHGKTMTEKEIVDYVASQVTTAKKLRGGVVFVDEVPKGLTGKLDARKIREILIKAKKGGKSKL", "assay": "qHTS Assay for Inhibitors of Firefly Luciferase from the GSK Published Protein Kinase Inhibitor Set", "conditions": "purified firefly luciferase, luminescence inhibition; series mostly up to 57.5 µM", "from_the_text": "FLuc (firefly luciferase) is the prototypical bioluminescent reporter gene from Photinus pyralis.[1] The enzyme catalyzes the oxidation luciferin via luciferin-AMP to produce light. FLuc is used in cell-based reporter gene-based assays for screening small molecule chemical libraries. However, small molecule luciferase inhibitors present in most large chemical libraries are often enriched in the output of high throughput screens using this reporter sometimes complicating interpretation and candidate selection.\nRLuc is a bioluminescent reporter gene luciferase from Renilla reniformis, also known as the sea pansy. RLuc uses the luciferin substrate coelenterazine. RLuc is often used in combination with the nonhomologous luciferase FLuc (firefly luciferease) as a trasfection or pathway normalization control. Recently, non-homologous reporters have been described for high throughput screening 'coincidence' reporter gene strategies.\n1. Fan F, Wood KV (2007) Bioluminescent assays for high-throughput screening. Assay Drug Dev Technol 5: 127-136.\n2. Thorne N, Inglese J, Auld DS (2010) Illuminating insights into firefly luciferase and other bioluminescent reporters used in chemical biology. Chem Biol 17: 646-657.\n3. […] Chem Biol 19: 1060-1072.\n4. Michelini E, Cevenini L, Mezzanotte L, Coppa A, Roda A (2010) Cell-based assays: fuelling drug discovery. Anal Bioanal Chem 398: 227-238.\n5. Cheng KC, Inglese J (2012) A coincidence reporter-gene system for high-throughput screening. Nat Methods 9: 937.\nBiochemical firefly luciferase enzyme assay\nNCGC Assay Protocol Summary:\nReagents: 50mM Tris acetate, pH 7.5; 10mM Mg acetate; 10uM D-luciferin (Sigma #L9504); 10uM ATP; 0.01% Tween-20; 0.05% BSA; 10nM P. pyralis luciferase (Sigma #L9506)\nControl compounds used were two known firefly luciferase inhibitors (compounds (2) and (5) in Auld et al., 2010), and DMSO.\nThree microliters containing firefly luciferase substrates in buffer (final concentrations: 50mM Tris acetate, pH 7.5, 10mM Mg acetate, 0.01% Tween-20, 0.05% BSA, 10uM D-luciferin, and 10uM ATP) are dispensed into each well of a Greiner white, solid-bottom 1536-well format plate using a flying reagent dispenser (FRD). These assay plates were then treated with 23nL of compound or DMSO using a Kalypsys pin tool, which allows for delivery of a 7-point interplate titration of each compound to the assay plates (quantitative HTS), with final compound concentrations ranging from approximately 60uM to 300pM. One microliter of firefly luciferase in 50mM Tris-acetate buffer was then delivered by FRD to each well for a final enzyme concentration of 10nM. Luciferase activity was then measured using an Envision plate reader (PerkinElmer), with an average incubation time of 5 min."}
{"smiles": "O=C1Nc2ccccc2C1=C1CCc2cc(O)ccc21", "Potency": "5.17 µM (active)"}
{"smiles": "CCn1c(-c2nonc2N)nc2cncc(C(=O)N3CCC(N)C3)c21", "note": "(stereo not given)", "Potency": "inactive"}
{"smiles": "NC(=O)c1cccc(Nc2nccc(Nc3cccc4[nH]ncc34)n2)c1", "Potency": "13 µM (active)"}
{"smiles": "Cc1nc(-c2ccccc2)n2nc(NCCCN3CCOCC3)ncc12", "Potency": "inactive"}
{"smiles": "CCc1ccc(Oc2nccc(-c3c(-c4ccc(F)cc4)ncn3C3CCNCC3)n2)cc1", "Potency": "inactive"}
{"smiles": "CC(Oc1cc(-n2cnc3ccc(OCC4CCN(C)CC4)cc32)sc1C(N)=O)c1ccccc1C(F)(F)F", "note": "(stereo not given)", "Potency": "inactive"}
{"smiles": "Oc1cccc(-c2nc(-c3ccccc3)[nH]c2-c2ccncc2)c1", "Potency": "inactive"}
{"smiles": "CN1CCN(CCCNc2nc3ccc(Oc4ccc(NC(=O)Nc5cc(C(F)(F)F)ccc5F)cc4)cc3[nH]2)CC1", "Potency": "inactive"}
{"smiles": "COc1cc2ncn(-c3cc(OCc4cccs4)c(C(N)=O)s3)c2cc1OC", "Potency": "inactive"}
{"smiles": "NC(=O)c1sc(-n2cnc3cc(C(F)(F)F)ccc32)cc1OCc1ccccc1Br", "Potency": "inactive"}
{"smiles": "COc1cc(Nc2ncc3c(C)nc(-c4cccc(C(F)(F)F)c4)n3n2)cc(OC)c1OC", "Potency": "inactive"}
{"smiles": "O=C(OC1CNC(C#Cc2cc3ncnc(Nc4ccc(Cc5ccccc5)cc4)c3s2)C1)N1CCOCC1", "note": "(stereo not given)", "Potency": "inactive"}
{"smiles": "NS(=O)(=O)c1ccc(Nc2ncc(-c3ccccc3)o2)cc1", "Potency": "inactive"}
{"smiles": "CS(=O)(=O)CCNCc1nc(-c2ccc3ncnc(Nc4ccc(OCc5cccc(C(F)(F)F)c5)cc4)c3c2)cs1", "Potency": "inactive"}
{"smiles": "CCn1c(-c2nonc2N)nc2cncc(C(=O)NCCNC)c21", "Potency": "inactive"}
{"smiles": "CCS(=O)(=O)c1ccc(OC)c(Nc2nccc(N(C)c3ccc4c(C)[nH]nc4c3)n2)c1", "Potency": "inactive"}
{"smiles": "CC1=C(C(=O)Nc2cc(Cl)c3[nH]ncc3c2)C(c2ccc(C(F)(F)F)cc2)CC(=O)N1", "note": "(stereo not given)", "Potency": "inactive"}
{"smiles": "COC(=O)c1cncc(C=Cc2c(C)cc(O)cc2C)c1", "Potency": "inactive"}
{"smiles": "CCn1c(-c2nonc2N)nc2ccncc21", "Potency": "inactive"}
{"smiles": "Fc1ccc(-c2c(-c3ccncc3)nc3n2CCS3)cc1", "Potency": "inactive"}
{"smiles": "CCCN1CCC=C(c2ccc(Nc3nc(Nc4ccccc4C(N)=O)c4cc[nH]c4n3)c(C)c2)C1", "Potency": "inactive"}
{"smiles": "CN1CCC(n2cnc(-c3ccc(F)cc3)c2-c2ccnc(Nc3ccccc3)n2)CC1", "Potency": "inactive"}
{"smiles": "COc1cc2ncn(-c3cc(OCc4ccccc4C(F)(F)F)c(C(C)=O)s3)c2cc1OC", "Potency": "inactive"}
{"smiles": "Fc1cccc(COc2ccc(Nc3ncnc4sc(-c5cccs5)cc34)cc2Cl)c1", "Potency": "inactive"}
{"smiles": "Cc1cccc(Nc2ncc(-c3ccccc3)o2)c1", "Potency": "0.58 µM (active)"}
{"smiles": "Nc1nonc1-c1nc2cnccc2n1C1CCCCC1", "Potency": "inactive"}
{"smiles": "CC(=O)NCc1cccc(C#Cc2cncnc2Nc2ccc(OCc3cccc(F)c3)c(Cl)c2)c1", "Potency": "inactive"}
{"smiles": "O=C1Nc2ccc(I)cc2C1=Cc1cc(Br)c(O)c(Br)c1", "Potency": "inactive"}
{"smiles": "ON=C1CCc2cc(-c3nc(C4CCNCC4)[nH]c3-c3ccncc3)ccc21", "Potency": "inactive"}
{"smiles": "CN(C)CCOc1ccc(-c2cc(-c3ccc4c(c3)CCC4=NO)c(-c3ccncc3)o2)cc1", "Potency": "inactive"}
{"smiles": "CCN(CC)S(=O)(=O)c1ccc(OC)c(Nc2ncc(-c3ccccc3)o2)c1", "Potency": "inactive"}
{"smiles": "c1ccc(Cc2nc3ccc(Nc4ncnc5ccccc45)cc3[nH]2)cc1", "Potency": "16.3 µM (active)"}
{"smiles": "NS(=O)(=O)c1ccc(N=Nc2c(O)[nH]c3ccc(C(=O)NCc4ccncc4)cc23)cc1", "Potency": "inactive"}
{"smiles": "c1ccc(-c2[nH]ncc2-c2ccnc(-c3ccc(OCCn4ccnc4)cc3)c2)nc1", "Potency": "inactive"}
{"smiles": "Fc1ccc(-c2nc3n(c2-c2ccncc2)CCS3)cc1", "Potency": "inactive"}
{"smiles": "CCS(=O)(=O)c1ccc(OC)c(Nc2ncc(-c3ccccc3Cl)o2)c1", "Potency": "inactive"}
{"smiles": "Oc1[nH]c2ccccc2c1C=Nc1ccc(-n2cncn2)cc1", "Potency": "18.3 µM (active)"}
{"smiles": "Fc1cccc(COc2ccc(Nc3ncnc4sc(-c5ccco5)cc34)cc2Cl)c1", "Potency": "inactive"}
{"smiles": "Nc1nccc(-c2c(-c3ccc(F)cc3)ncn2C2CCC(O)CC2)n1", "note": "(stereo not given)", "Potency": "inactive"}
{"smiles": "NS(=O)(=O)c1ccc(Nc2cc(-c3ccc(O)c(F)c3)[nH]n2)cc1", "Potency": "inactive"}
